Data on 64 sequences can be found in the supplement of paper PMC11417369.

± gives the standard deviation of the averaged measurements. Whole data set: some 25,000 sequences, median “ln(normalized median fluorescence intensity)” near 7.9, cut for the highest 2% near 11. Many of the other results were omitted from the sample, so the highest values are more common in it than they were.

The subject of the experiment is PfAP2-I AP2 domain 3 (GST-tagged). The experiment in a line: gcPBM binding intensity (ln(normalized median fluorescence intensity)); higher = stronger DNA binding. The gist of the method: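 For binding intensity, the highest Masliner-normalised natural-log median intensity across replicate spots of either probe orientation was taken. Protein bound to the array was stained with Alexa488 anti-GST antibody and scanned at 488 nm. The protein, GST-tagged P. falciparum DNA-binding domains from E. coli at about 25 μg on average, had been applied for 1 h to an Agilent 4 × 180k array of primer-extended double-stranded 36-bp intergenic genomic probes and negative controls.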
On to “TTTTCATTCTTTTCCTTTGATTTACAATAGTATATT [GTGCAC_negctrl_site687]”, for which the “gcPBM binding intensity (ln)” value came to 7.72 ± 0.79.

Turning to “AGTTGCATACATTGAAGTACAGAACATTTATATATA [XGTACX_site240]”, the “gcPBM binding intensity (ln)” value was 7.86 ± 0.44.

“TTTCACATATATATGGTGCATATTTTATGTGTAAAT [GTGCAC_site9937]”: the “gcPBM binding intensity (ln)” value turned out to be 9.95 ± 0.52.

As for “CCATATCTTTTTTGCACACACTACAATAAAACAAAA [CACACA_site4995]”, the “gcPBM binding intensity (ln)” value was 9.95 ± 0.2.

As to “TACAAATTTATATAAAGTACAAAAAATAATAAAAAT [XGTACX_site7355]”, the “gcPBM binding intensity (ln)” value is 8.1 ± 0.52.

With “TATATATATAAATACACACACACCGTCCGTGTTAAA [CACACA_site5623]”, the “gcPBM binding intensity (ln)” value stood at 8.54 ± 0.53.

Turning to “TTTTTTTCAATATTTGCACACGATTATAATATTTAA [CACACA_site2237]”, the “gcPBM binding intensity (ln)” value was 9.415 ± 0.035.

With “AATAGTAAAAATCACTGTACGTTTATTTTTAAAATG [XGTACX_site1035]”, the “gcPBM binding intensity (ln)” value is 7.79 ± 0.28.

Take “TAATATATAACGTGCACACACACATTTACGTATGAA [CACACA_site1832]”: the “gcPBM binding intensity (ln)” value worked out at 10.86 ± 0.064.

As to “TTTTTTTCATAAGAAGCACACAAAAAATGATAGAGA [CACACA_site8401]”, the “gcPBM binding intensity (ln)” value is 8.29 ± 0.4.

For “TTTATATCATTACAAGTGCATATCATCATAAATTCT [GTGCAC_site9878]”, the “gcPBM binding intensity (ln)” value is 8.81 ± 0.3.

With “TTTTTTTTTTTTGGTGCATGCACATTTTGTTTTTTT [TGCATGCA_site570]”, the “gcPBM binding intensity (ln)” value worked out at 9.85 ± 0.014.

For “ATATTTTACAAATGCACACATAATTTTTTTTTTTTT [CACACA_site2763]”, the “gcPBM binding intensity (ln)” value was 9.33 ± 0.099.

In the case of “TTTATATTAATTGATGTGCACTGAAATATTTGTCCA [GTGCAC_site9655]”, the “gcPBM binding intensity (ln)” value was 10.3 ± 0.28.

As for GTATAAAAGTAACTAGTGCATTACATATGAATAAAA, the “gcPBM binding intensity (ln)” value was found to be 11.4 ± 0.6.

Consider “TTTTTCATTTAGCTTTTACACACTATATATTATTGA [CACACA_site7888]”, for which the “gcPBM binding intensity (ln)” value worked out at 7.94 ± 0.86.

As to “TACACACCTAACTATGCATGCATCAATATAGTGGAT [TGCATGCA_site443]”, the “gcPBM binding intensity (ln)” value came out at 7.76 ± 0.75.

As to “AATTTAATATAATGCACACATAAAAAAAAATTCAAA [CACACA_site2062]”, the “gcPBM binding intensity (ln)” value was determined as 11 ± 0.79.

On to TAAAATAATATTTATGTGCACATATAATTATTAATT, for which the “gcPBM binding intensity (ln)” value is 10.395 ± 0.007.

For the sequence “AAAAAATTAAATAATTACAAAAAAATAAAATAAAAA [GTGCAC_negctrl_site638]”, the “gcPBM binding intensity (ln)” value came to 7.5 ± 0.59.

In the case of “GCATATATGGATATATAGGTATATATAAATGCAATA [GTGCAC_negctrl_site24]”, the “gcPBM binding intensity (ln)” value was determined as 7.82 ± 0.71.

Regarding “TTTTTTTTGTATTAATGTACATATAACTTTTTTTTT [XGTACX_site7903]”, the “gcPBM binding intensity (ln)” value amounted to 7.7 ± 0.49.

For the sequence TATATATATATATATGTGCACATTTTATTAAAATGT, the “gcPBM binding intensity (ln)” value is 9.87 ± 0.15.

Regarding “TAAAGGAAATAAAAAACATGCAAATATGAAATATAT [TGCATGCA_site745]”, the “gcPBM binding intensity (ln)” value amounted to 7.61 ± 1.1.

Consider “TGTTCTATTCTATTATTATTTACAAATTATAAATAA [GTGCAC_negctrl_site232]”, for which the “gcPBM binding intensity (ln)” value was determined as 7.89 ± 0.37.

For “GTTCATAAATTAAACACACACACACCCCTGGATACC [CACACA_site3331]”, the “gcPBM binding intensity (ln)” value is 9.115 ± 0.021.

Consider “AAGAACATATTATATACATGCATAATTCGATAGATT [TGCATGCA_site882]”, for which the “gcPBM binding intensity (ln)” value is 7.9 ± 0.69.

On to TATAAATTTATACCAGTGCATTTTGAAATATATATA, for which the “gcPBM binding intensity (ln)” value worked out at 9.47 ± 0.057.

On to “TTTTCTTAAAAAATCAAACACACATATATATATACA [CACACA_site2297]”, for which the “gcPBM binding intensity (ln)” value came to 7.6 ± 0.51.

Turning to “ATGTGAAAATAAGACACACTCAAAAGGTTTATATTA [CACACA_site4595]”, the “gcPBM binding intensity (ln)” value worked out at 7.67 ± 0.43.

For “AAAGTATATAGGATACGTACATACATAAATAAATAA [XGTACX_site8216]”, the “gcPBM binding intensity (ln)” value is 7.84 ± 0.73.

In the case of “AGTATTATATTTGTATGTACGTAGTAATATATAAAA [XGTACX_site528]”, the “gcPBM binding intensity (ln)” value was determined as 7.86 ± 0.6.

For the sequence “ATTTATATAAAGAATGTACACACAGAAATGCACCCA [CACACA_site8715]”, the “gcPBM binding intensity (ln)” value amounted to 11 ± 0.83.

For TTTAATTATTAAATGGTGCACTTGAAATATAAAAAT, the “gcPBM binding intensity (ln)” value is 11 ± 0.45.

Turning to “ATTATGTACAAAATGGTGCAATATTATACATATATA [GTGCAC_site9468]”, the “gcPBM binding intensity (ln)” value came out at 11.1 ± 0.49.

Regarding AATATTCAATATAAAGTGCATTATTGTGGACCTAAT, the “gcPBM binding intensity (ln)” value was 11.3 ± 0.65.

Take “TTTCTTTATTAAAATATTTTACATATATAATATACG [TGCATGCA_negctrl_site564]”: the “gcPBM binding intensity (ln)” value worked out at 7.92 ± 0.55.

In the case of “TATATATTTGTTCACACACACACAAAAAAAAAAAAA [CACACA_site2475]”, the “gcPBM binding intensity (ln)” value amounted to 8.08 ± 0.52.

“GAATATGTAAAGAAAGGTACACATGAAAATATGTGT [XGTACX_site446]”: the “gcPBM binding intensity (ln)” value was 7.71 ± 0.66.

For TTTATTTTCCAAAGGGTGCACATAGTTGAAACGATA, the “gcPBM binding intensity (ln)” value worked out at 11.1 ± 0.44.

Turning to “CTATAATATTAGTGCACACACAAAAATGTACTAAAC [CACACA_site6442]”, the “gcPBM binding intensity (ln)” value came to 11.6 ± 0.62.

Regarding TTGTTCTTTTGAAAGGTGCAAAAGAAAAATAATTAA, the “gcPBM binding intensity (ln)” value came out at 11.1 ± 0.54.

Regarding AATTTTCCATAGATTGTGCACAAATTTTTATTTTGT, the “gcPBM binding intensity (ln)” value stood at 10.9 ± 0.2.

In the case of TATATGTATGTTTGTGTGCACACATAAATATTATAT, the “gcPBM binding intensity (ln)” value was 9.79 ± 0.042.

On to “GCCATTAATTTATACACACACATTATAACTTTTTAT [CACACA_site6492]”, for which the “gcPBM binding intensity (ln)” value was 8.29 ± 0.49.

For “ATTAGTAAATTTATATGTACACATTGTTATTTTATA [XGTACX_site1177]”, the “gcPBM binding intensity (ln)” value was determined as 8.13 ± 0.23.

For “TTATGAAAAAAATACTGTACACAATATGACGAAAGT [XGTACX_site2283]”, the “gcPBM binding intensity (ln)” value came out at 8.46 ± 0.42.

With “CCTATCCAGACATATACACACATATCTATTTATATA [CACACA_site5001]”, the “gcPBM binding intensity (ln)” value worked out at 8.01 ± 0.57.

Consider “ATATAAAATATGAGTAGTACATATTTTCTCATCTTA [XGTACX_site8595]”, for which the “gcPBM binding intensity (ln)” value worked out at 7.55 ± 0.38.

Take “TTATATAAAGAATGTACACACAGAAATGCACCCACA [CACACA_site2282]”: the “gcPBM binding intensity (ln)” value came to 11 ± 0.57.

For the sequence “TGTTTTATTTTTTTTGTGCACATACCTTTAGCATCA [GTGCAC_site9812]”, the “gcPBM binding intensity (ln)” value was 10.64 ± 0.064.

In the case of “ATTTAATATCACAATATATTTTTTACCCTTATCAGC [CACACA_negctrl_site491]”, the “gcPBM binding intensity (ln)” value was found to be 7.59 ± 0.76.

Turning to TGAACTCAACAAAGGGTGCATAACAAAAATAGACGT, the “gcPBM binding intensity (ln)” value came out at 11.4 ± 0.23.

Regarding “TTCAAAATAAAAAATTCACACACATATATATATATA [CACACA_site8653]”, the “gcPBM binding intensity (ln)” value was 9.28 ± 0.39.

With “AATGTCATCATATTCATATATATTTATTTCTTTTTG [GTGCAC_negctrl_site500]”, the “gcPBM binding intensity (ln)” value came to 7.68 ± 0.57.

In the case of “ATATAATATTTTAGAGTGCACCGATAACAATAAATA [GTGCAC_site9754]”, the “gcPBM binding intensity (ln)” value is 10.4 ± 0.17.

For the sequence “TATAAGAATGACAAGTGTACATATCAAATATATTAG [XGTACX_site7113]”, the “gcPBM binding intensity (ln)” value turned out to be 7.77 ± 0.38.

For “GCCCCCAAATTATGTGTGCACTTTATATTCCTGAGA [GTGCAC_site9474]”, the “gcPBM binding intensity (ln)” value stood at 10.4 ± 0.23.

Turning to “ATGTTCATTATATGCACACATATATATAAATGTAAT [CACACA_site2908]”, the “gcPBM binding intensity (ln)” value was 9.34 ± 0.3.

On to AATAACTATATATGTGTGCACAAAAATTTGACATAA, for which the “gcPBM binding intensity (ln)” value came to 10.7 ± 0.049.

CTTAAAATATATTTAGTGCATATACTAATATATTAT: the “gcPBM binding intensity (ln)” value came to 10.2 ± 0.45.

As for “ATATATATATATAGTGCACACATATAAAATATATAT [CACACA_site8884]”, the “gcPBM binding intensity (ln)” value amounted to 11.5 ± 0.15.

As for “GTTGTGTAATTCGTAACACACATAAAATATATATAA [CACACA_site6059]”, the “gcPBM binding intensity (ln)” value came to 7.76 ± 0.48.

For the sequence TAATAATTTATAATAGTGCATTTGATTTTAAAAATA, the “gcPBM binding intensity (ln)” value stood at 9.81 ± 0.51.
